Results as given in PubChem BioAssay (Tox21).
Records with an inconclusive call do not appear. Where a call stands in place of a potency, no number is given. A structure can be active in one record and inactive in another. Active and inactive are the calls of the source. Calls follow the shape of the dose curve; as a rule, active = well fitted activation curve with a large enough effect in the repeat runs; inconclusive = weak or mixed curves; inactive = flat fitted curve, though single readings scatter.

Experiment: A CellTox Green Cytotoxicity Assay to monitor cytotoxicity in HepG2 cells - 24 hour (AID 1224878); also: nearly all actives have a fitted effect of over 45% in size
Details: CellTox Green fluorescence; series mostly up to 76.8 µM; cytotoxicity: at the top concentration
Text: National Center for Advancing Translational Sciences [NCATS]
NIH Chemical Genomics Center [NCGC]
U.S. Environmental Protection Agency [EPA]
National Institutes of Environmental Health Sciences [NIEHS]
National Toxicology Program [NTP]
Cell-based models are critical for drug discovery. Determining the natural cytotoxic effects resulting from test compounds is an essential research activity. A CellTox Green Cytotoxicity Assay to monitor cytotoxicity in real time of continues cell culture during 40 hours of the compound treatment was used to screen Tox21 10K library compounds in HepG2 cells. CellTox Green Cytotoxicity Assay is a nonlytic, homogeneous, biofluorescent method to measure cytotoxicity in cell culture after experimental manipulation. The assay system uses a proprietary asymmetric cyanine dye that is excluded from viable cells but preferentially stains the dead cell's DNA. […] Viable cells produce no appreciable increases in fluorescence. Therefore, the fluorescence signal produced by the binding interaction with dead cell DNA is proportional to cytotoxicity.
The mixture of HepG2 cell suspension and reagents were dispensed at 600cells/6 ul/well in 1536-well tissue culture treated black solid bottom plates using a Multidrop dispenser. After the assay plates were incubated at a 37 C/5% CO2 incubator for 5 hours, 23 nL of compounds dissolved in DMSO, positive and negative controls was transferred to the assay plate by a pintool work station. The plates were incubated at 37 C for 40 hours. The fluorescence intensity were measured at 0h, 8h, 16h, 24h, 32h and 40h time points using ViewLux plate reader during compound treatment.
Potency is read from the fitted curve at half-maximal effect.

| Compound | cytotoxicity | Potency |
| --- | --- | --- |
| O=C1CCCCCN1 | 2.14% (inactive) | – |
| CC1=C(/C=C/C(C)=C/C=C/C(C)=C/C(=O)O)C(C)(C)CCC1 | – | inactive |
| COc1cc(C=O)ccc1O | – | inactive |
| CN(C)C=O | – | inactive |
| NCCNc1cccc2ccccc12 | – | 53.6 µM (active) and inactive |
| Cc1cccc(C)c1O | – | inactive |
| O=C(O)CN(CC(=O)O)CC(=O)O | – | inactive |
| CC(C)(C)NCC(O)c1ccc(O)c(CO)c1 (stereo not given) | – | inactive |
| NC(=O)c1ccc([N+](=O)[O-])cc1Cl | – | inactive |
| O=C(OCc1ccccc1)c1ccccc1 | – | inactive |
| C[C@]12C[C@H](O)[C@H]3[C@@H](CCC4=CC(=O)CC[C@@]43C)[C@@H]1CC[C@@H]2C(=O)CO | – | inactive |
| CC(C)Cc1ccc(C(C)C(=O)O)cc1 (stereo not given) | – | inactive |
| Oc1cccc(O)c1 | – | inactive |
| CCOCCO | – | inactive |
| C=CCOC(=O)CC(C)C | – | inactive |
| Cc1cccc(Nc2cc(Cl)nc(SCC(=O)O)n2)c1C | – | inactive |
| CCn1cc(C(=O)O)c(=O)c2ccc(C)nc21 | – | inactive |
| CC(O)COc1ccccc1 (stereo not given) | – | inactive |
| COc1ccc(O)cc1 | – | inactive |
| COc1ccc(C(=O)c2ccccc2)c(O)c1 | – | inactive |

| Compound | cytotoxicity | Potency |
| --- | --- | --- |
| CCCCC/C(C=O)=C\c1ccccc1 | – | inactive |
| C=C(C)C(N)=O | – | inactive |
| CC(C)(C)CC(C)(C)c1ccc(O)c(-n2nc3ccccc3n2)c1 | – | inactive |
| c1ccc2[nH]c(-c3cscn3)nc2c1 | – | inactive |
| CCCCCCCCCCCCCC(=O)OC(C)C | – | inactive |
| Cc1c(N(C)C)c(=O)n(-c2ccccc2)n1C | – | inactive |
| COC(=O)c1ccc(O)cc1 | – | inactive |
| C[C@]12CC[C@@H]3c4ccc(O)cc4CC[C@H]3[C@@H]1CCC2=O | – | inactive |
| COc1ccccc1O | – | inactive |
| C=C(C)OC(C)=O | -1.13% (inactive) | – |
| OC[C@@H](O)[C@@H](O)[C@H](O)[C@H](O)CO | – | inactive |
| COc1cc(O)c(C(=O)c2ccccc2)cc1S(=O)(=O)O | – | inactive |
| NC(N)=NC(N)=NCCc1ccccc1 | – | inactive |
| CCCCCCCCCCCCCCCCCC(=O)OCC(O)CO (stereo not given) | – | inactive |
| COC(=O)C1CCC(C(=O)OC)CC1 (stereo not given) | – | inactive |
| C/C=C/c1ccc(O)c(OC)c1 | – | inactive |
| CN(C)Cc1cc(CN(C)C)c(O)c(CN(C)C)c1 | – | inactive |
| CC1(C)O[C@@H]2[C@@H](CO[C@@]3(COS(N)(=O)=O)OC(C)(C)O[C@@H]23)O1 | – | inactive |
| OCCCc1ccccc1 | – | inactive |
| Nc1cccc(N)c1 | – | inactive |
